Measured values reported in the supplement of paper PMC11219838.
Values without a mark were called inactive.

Tested on: Caenorhabditis elegans L1 (N2)
Experiment: survival and reproduction score of C. elegans L1 (0: 0-10 living worms, 1: 11-20, 2: 21-50, 3: >50, 4: overgrown) (score 0-4); higher = more worms, less nematicidal, active = 1 or less; extreme values may be limits of the assay
Conditions: 60 µM; 6 days; temperature: 20 °C
How it was run: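 Compound was pinned to a final 60 µM (0.6% v/v DMSO) into 96-well wells, each holding about 20 synchronized C. elegans N2 L1s and E. coli HB101 in liquid NGM. After 6 days of shaking at 200 rpm and 20 °C in sealed plates, the worms in each well were examined. The ordinal readout of survival and reproduction, based on living worms per well, was assessed under a dissection microscope. On this scale 0 meant 0–10 worms and 4 meant overgrown, starved wells, and two biological replicates were averaged.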

`CCCSc1nnc(-c2ccc(Cl)cc2Cl)o1` was tested, and the “survival and reproduction score” value was 0 (active).
For `Brc1ccc(-c2nc(-c3ccccc3)no2)cc1`, the “survival and reproduction score” value was 0 (active).
In the case of `CCCOc1ccc(-c2nc(-c3cccnc3)no2)cc1`, the “survival and reproduction score” value is reported as 0 (active).
For `CC(C)(Oc1ccc(Cl)cc1)c1nc(-c2ccncc2)no1`, the “survival and reproduction score” value was 0.5 (active).
`CCCCc1ccc(-c2nc(-c3cccnc3)no2)cc1` was tested, and the “survival and reproduction score” value was 0 (active).
`CC(C)(C)c1ccc(-c2nc(-c3ccncc3)no2)cc1` was tested, and the “survival and reproduction score” value was 0 (active).
In the case of `Brc1cccc(-c2nc(-c3ccncc3)no2)c1`, the “survival and reproduction score” value is reported as 1 (active).

Point of comparison: `Brc1ccc(OCc2nc(-c3ccc4c(c3)OCO4)no2)cc1`, “survival and reproduction score” value 4. Against it:
- Cc1ccc(NC(=O)CSc2nnc(-c3ccco3)o2)cc1Br — the same, 4
- O=C(CSc1nnc(-c2ccco2)o1)Nc1cccc2ccccc12 — the same, 4
- Cc1ccc(OCc2nc(-c3ccc(F)cc3)no2)cc1C — the same, 4
- COc1ccc(-c2nnc(SCC(=O)OCc3ccccc3)o2)cc1 — the same, 4
- Clc1ccc(-c2nc(-c3cccnc3)no2)c(Cl)c1 — lower, 2
- Cc1ccc(-c2nc(-c3ccccc3)no2)cc1Cl — lower, 3
- CC(=O)Nc1cccc(-c2nnc(SCc3ccccc3)o2)c1 — the same, 4
- Cc1ccccc1-c1noc(-c2ccccc2C(=O)NCc2ccccc2)n1 — the same, 4
- COc1ccc(-c2noc(COc3ccc(C)cc3Br)n2)cc1 — the same, 4
- Cn1c(SCc2nnc(-c3ccccc3)o2)nnc1-c1ccco1 — the same, 4
- Cc1ccccc1OCc1nc(-c2ccc(Br)cc2)no1 — the same, 4
- COc1cccc(-c2noc(COc3ccc(C(C)C)cc3)n2)c1 — the same, 4
- COC(=O)c1ccc(CSc2nnc(-c3ccc(OC)cc3)o2)cc1 — the same, 4
- O=C(NCc1cccnc1)c1ccccc1-c1nc(-c2ccccc2Cl)no1 — the same, 4
- Cc1ccc(OCc2nc(-c3ccc(Br)o3)no2)cc1C — the same, 4
- O=C(NCCc1ccccc1)c1ccccc1-c1nc(-c2ccccc2Cl)no1 — the same, 4
- COc1nc(C)ccc1-c1noc(-c2ccc(C(C)(C)C)cc2)n1 — the same, 4
- O=C(CSc1nnc(-c2ccccc2)o1)Nc1ccccc1C(F)(F)F — the same, 4
- Fc1ccc(-c2nc(-c3cccc(C(F)(F)F)c3)no2)cc1 — the same, 4
- CCOc1nc(-c2ccccc2)ccc1-c1noc(-c2cccc(C)c2)n1 — the same, 4
- COc1nc(-c2ccccc2)ccc1-c1noc(-c2ccccc2C)n1 — the same, 4
- Cc1cccc(OC(C)c2nc(-c3cccnc3)no2)c1 (centres undefined) — the same, 4
- COc1ccc(-c2noc(COc3ccc(Cl)cc3Cl)n2)cc1 — the same, 4
- COc1ccc(-c2noc(-c3ccc(C)cc3Cl)n2)cc1 — the same, 4
- O=C(CSc1nnc(-c2ccccc2)o1)Nc1cccc(Br)c1 — the same, 4
- Cc1ccc(OCc2nc(-c3ccccc3Cl)no2)cc1C — lower, 2
- Cc1cc(OCc2nc(-c3cccnc3)no2)c(C)c(C)c1Br — the same, 4
- Brc1cccc(-c2nnc(SCc3ccccc3)o2)c1 — the same, 4
- COc1ccc(-c2nnc(SCc3csc(N)n3)o2)cc1 — the same, 4
- Cc1cnc(NC(=O)CSc2nnc(-c3cccc(Cl)c3)o2)s1 — the same, 4
- COc1ccccc1-c1nnc(SCC(=O)Nc2ccc(C)cc2)o1 — the same, 4
